Assay outcomes deposited in PubChem by several laboratories.
MsrA act – activates bovine MsrA enzyme | AID 602163 | purified bovine MsrA, absorbance read-out | 360,000 tested, 0.3% active | activation, % at 10.6 µM; in the data active = activation above about 7.5%
ABCB6 inh MLPCN – human ABCB6 transporter inhibition | Q9NP58 | K562-ABCB6 porphyrin accumulation, flow cytometry, 1 h; stronger effect = lower value | fluorescence ratio to DMSO, % at 10 µM | 360,000 tested, 0.19% active | AID 602162;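 active = fluorescence ratio to DMSO below 75%, the collection mean minus 3 SD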;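 also: signal is porphyrin accumulated inside mitochondria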
Target sequence (Q9NP58 whole entry, looked up): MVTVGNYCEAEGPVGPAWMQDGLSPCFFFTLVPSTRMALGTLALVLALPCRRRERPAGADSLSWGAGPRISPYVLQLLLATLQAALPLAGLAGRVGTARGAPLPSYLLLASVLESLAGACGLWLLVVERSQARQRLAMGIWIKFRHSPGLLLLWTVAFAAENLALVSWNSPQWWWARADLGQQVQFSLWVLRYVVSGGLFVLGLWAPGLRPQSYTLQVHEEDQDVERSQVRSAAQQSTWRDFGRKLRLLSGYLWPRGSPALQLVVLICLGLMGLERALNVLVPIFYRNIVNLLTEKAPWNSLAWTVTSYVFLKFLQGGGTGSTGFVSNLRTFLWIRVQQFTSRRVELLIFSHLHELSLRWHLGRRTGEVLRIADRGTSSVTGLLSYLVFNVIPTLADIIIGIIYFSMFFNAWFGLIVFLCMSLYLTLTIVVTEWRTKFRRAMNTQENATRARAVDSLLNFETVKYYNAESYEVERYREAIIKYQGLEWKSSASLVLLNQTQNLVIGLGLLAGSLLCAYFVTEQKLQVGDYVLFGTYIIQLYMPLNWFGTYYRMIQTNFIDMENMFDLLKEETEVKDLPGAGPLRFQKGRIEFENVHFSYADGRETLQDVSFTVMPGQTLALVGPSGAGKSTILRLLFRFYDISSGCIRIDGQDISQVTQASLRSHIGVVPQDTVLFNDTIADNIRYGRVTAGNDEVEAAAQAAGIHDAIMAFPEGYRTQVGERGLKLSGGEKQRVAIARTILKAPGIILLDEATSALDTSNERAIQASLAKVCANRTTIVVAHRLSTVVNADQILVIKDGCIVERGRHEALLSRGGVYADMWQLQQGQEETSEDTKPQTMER
SMARCA2 activ – increases SMARCA2 function in MMTV reporter cells. MG213 cells, MMTV-luciferase reporter, dexamethasone, overnight. activation, % at 9.1 µM. 370,000 tested, 1% active; in the data active = activation above about 7.8%
MsrA inhibitor – bovine MsrA inhibition | purified bovine MsrA, absorbance read-out | inhibition, % at 15.5 µM | 360,000 tested, 0.75% active | AID 651718; in the data active = inhibition above about 4.5%
ABCB6 blocker 1 – inhibitors of human ABC transporter ABCB6. K562-ABCB6 porphyrin accumulation, flow cytometry, 1 h; stronger effect = lower value. shares compounds with ABCB6 inh MLPCN. AID 602430. ratio response (% of DMSO), % at 10 µM. 700 tested, under 10 active;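 active = repeat-averaged ratio response below 75% of DMSO, the collection mean minus 3 SD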;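 also: median porphyrin fluorescence at 575 nm with 488 nm excitation from mitochondria; lower ratio means less porphyrin signal so ABCB6 inhibition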
A number is an active result; 0 = inactive; - = no result shown. In the library only some 2.1% were active in any assay of this set; here they are far more common.

SMILES	MsrA act	ABCB6 inh MLPCN	SMARCA2 activ	MsrA inhibitor	ABCB6 blocker 1
Cc1ccc(-c2nc3s/c(=C\c4ccco4)c(=O)n3n2)cc1	0	70	0	0	0
O=C(OCc1cn(Cc2cc(F)ccc2F)nn1)N1CCOCC1	-	-	0	-	-
COc1ccc2c(c1OC)C(=O)N(c1ccc3c(c1)CCC3)C2=O	0	63	0	0	0
COc1ccc2c(c1OC)C(=O)N(c1ccc(C)c(C)c1)C2=O	0	0	0	0	-
CCOC(=O)[C@@]12CCCC3=C1N(CCC3)C(=O)[C@H]2CC(=O)NCCCOC	-	-	0	-	-
CC1(C(=O)NS(=O)(=O)c2cccs2)CCN1C(=O)C1(c2ccccc2)CCCC1 (centres undefined)	0	72	0	0	0
CC(Sc1nnc(-c2ccncc2)n1C)C(=O)Nc1ccc(N2CCOCC2)cc1 (centres undefined)	0	69	0	0	0
CC(=O)Nc1ccc(OC(=O)c2c(-c3ccccc3Cl)noc2C)cc1	0	70	0	0	0
O=C(c1ccc(F)cc1Cl)N1CCC(Oc2cccnc2)CC1	-	-	0	-	-
COC(=O)c1cc(S(=O)(=O)N2CCN(c3ccc(F)cc3)CC2)c[nH]1	0	46	0	0	0
N/C(=N\OC(=O)c1ccco1)c1ccc(Br)cc1	0	0	0	0	-
COC(=O)[C@]12C[C@H](CC(=O)N3CCN(C(=O)c4ccco4)CC3)C(=O)N(Cc3ccccc3)C1=C[C@H](COCc1ccccc1)O[C@@H]2C	-	-	0	-	-
CC1(C(=O)NS(=O)(=O)c2cccs2)CCN1C(=O)C1(c2ccc(Cl)cc2)CCC1 (centres undefined)	0	0	0	0	0
COc1ccc(N(C(=O)C(C)C)S(=O)(=O)c2ccc(Cl)cc2)cc1	0	48	0	0	0
COc1ccc(-n2c(CN3CCN(Cc4ccccc4)CC3)nc3ccc([N+](=O)[O-])cc3c2=O)c(OC)c1	0	0	0	0	-
COc1cccc(CNS(=O)(=O)c2cn(C)cn2)c1	0	8.0	0	0	0
CC1(C(=O)NS(=O)(=O)c2ccccc2Cl)CCN1C(=O)C1(c2ccc(Cl)cc2)CC1 (centres undefined)	0	0	0	0	0
N#CCC[C@@H]1CC[C@]2(CCCN(C(=O)c3cccnc3)C2)O1	-	-	0	-	-
CSc1ccc(-c2cccc3nncn23)cc1	0	65	0	0	0
CC(=O)Nc1sc(C)c(C)c1CN1CCN(Cc2ccccc2)CC1	0	0	0	0	-
CCc1ccccc1NC(=O)c1cc(=O)c2ccccc2o1	0	67	0	0	0
CCCC(=O)O[C@@H]1C[C@@H](C)N(C(=O)c2ccccc2)c2ccc(C)cc21	0	72	0	0	0
COC(=O)C1CN(C2CCCC2)CCS(=O)(=O)N1Cc1ccccc1 (centres undefined)	-	-	0	-	-
CCN(c1cccc(C(F)(F)F)c1)S(=O)(=O)c1ccc2c(c1)CCN2C(=O)C1CC1	0	72	0	0	0
Clc1nnc(Cl)c2c1ncn2Cc1ccccc1	0	73	0	0	0
SMILES	MsrA act	ABCB6 inh MLPCN	SMARCA2 activ	MsrA inhibitor	ABCB6 blocker 1
CC(C)(C)OC(=O)N[C@@H](C(=O)OC(C)(C)C)c1ccccc1	0	0	0	0	-
Cc1ccccc1CC(=O)Nc1nnc(-c2cccnc2)s1	-	-	0	-	-
Cc1ccc(OCc2nn3c(C4CCCCC4)nnc3s2)cc1	-	-	0	-	-
Clc1ccc(CNc2nc(N3CCOCC3)nc(N3CCOCC3)n2)cc1	0	11	0	0	0
C=CCNC(=O)CN(C(=O)c1csc2ccc(Cl)cc12)c1cccc(Br)c1	-	-	0	-	-
COc1cccc(-c2nnc(-c3ccco3)o2)c1	0	67	0	0	0
Cc1cc(C(=O)Nc2cccc([N+](=O)[O-])c2C)cs1	0	0	0	0	-
O=C(CSc1nc2c(c(=O)[nH]1)CCCC2)Nc1ccc(Cl)cc1F	0	70	0	0	0
O=c1c2c(-c3cccs3)csc2ncn1-c1ccccc1	0	47	0	0	0
COc1ccc(Cl)cc1NC(=O)CCCC(=O)c1ccccc1	0	61	0	0	0
Cc1ccc(CNC(=O)c2ccc3c(c2)NC(=O)CS3)cc1	0	0	0	0	-
CCn1c2ccccc2c2cc(NC(=O)c3cc4c(C)nn(-c5ccccc5)c4s3)ccc21	-	-	0	-	-
CCN1C(=O)CSc2ccc(C(=O)NCc3ccco3)cc21	0	53	0	0	0
COC(=O)[C@@H](CC(C)C)CP(=O)(OC)[C@@H](C)NC(=O)OCc1ccccc1 (some centres undefined)	-	-	0	-	-
CCCCN1CC(=O)N2[C@H](C[C@@]3(n4ccc5ccccc54)c4ccccc4N(S(=O)(=O)c4ccccc4)[C@@H]23)C1=O	-	-	0	-	-
CCc1cc2c(nc1CC)CCCN2S(=O)(=O)c1ccc(C#N)cc1	-	-	0	0	-
COC(=O)[C@H]1C[C@@]2(c3ccccc3)c3ccccc3N(S(=O)(=O)c3ccccc3)[C@H]2N1	-	-	0	-	-
COc1cccc(NC(=O)c2cccc(C(=O)Nc3cccc(OC)c3)c2)c1	0	0	0	0	-
COc1ccccc1NS(=O)(=O)c1cc(NC(=O)c2ccncc2)ccc1N1CCOCC1	0	0	0	0	-
NC(c1ccccc1)c1csc(Nc2ccc(C(F)(F)F)cn2)n1 (centres undefined)	0	71	0	0	0
Cc1ccc(-c2nc(C3CCCN(S(=O)(=O)c4cccs4)C3)no2)cc1 (centres undefined)	-	-	0	-	-
O=C(NC1=N[C@@]2(C=C3CCCCC3n3c(=O)n(-c4ccccc4)c(=O)n32)CN1Cc1ccccc1)c1ccccc1 (some centres undefined)	-	-	0	-	-
O=C(C[n+]1cc(-c2ccccc2)n2c1CCC2)N1c2ccccc2Sc2ccccc21	0	0	0	0	-
COc1ccc(S[C@]2(C(=O)N3CCCC3)CC(=O)N(C(=O)/C=C/c3ccccc3)[C@@H]2c2ccc(OC)cc2)cc1	-	-	0	-	-
CCC(c1ccc(OC)cc1)c1cn(C)c2ccccc12 (centres undefined)	-	-	0	-	-
SMILES	MsrA act	ABCB6 inh MLPCN	SMARCA2 activ	MsrA inhibitor	ABCB6 blocker 1
CCCCN(C(=O)c1cc(-c2ccncc2)nc2ccccc12)c1c(N)n(CC(C)C)c(=O)[nH]c1=O	0	51	7.9	0	0
CCOC(=O)[C@]12CCCC=C1N(Cc1ccc(Cl)cc1Cl)C(=O)[C@H](CC(=O)N1CCOCC1)C2	0	0	0	0	-
Cc1cc(NC(=O)c2c(F)cccc2F)n(-c2nc3ccccc3[nH]2)n1	0	71	0	0	0
Nc1nc(NCc2ccccc2)nc(Nc2cccc(F)c2)c1[N+](=O)[O-]	0	41	0	0	0
O=c1c(-c2ccccc2)c(O)cc(-c2ccncc2)n1-c1ccc(Cl)cc1	0	64	0	0	0
CC1(C(=O)NS(=O)(=O)c2ccc(Cl)s2)CCN1C(=O)C1(c2ccc(Cl)cc2)CCC1 (centres undefined)	0	0	0	0	0
O=C(NN=Cc1c(F)c(F)c(F)c(F)c1F)c1ccc(NS(=O)(=O)c2cccs2)cc1	0	0	0	0	-
O=S(=O)(c1ccc2ccccc2c1)N1CCN(C2CCN(Cc3ccccc3)CC2)CC1	0	48	0	0	0
CCn1c(=O)n(CC)c2cc(N3CCCC3)c(NC(=O)c3ccccc3C)cc21	0	64	0	0	0
Cn1c(CO)cnc1SCC(=O)c1ccc(F)cc1	0	0	0	0	-
